# From PubChem BioAssay (Tox21)
# Results filed as inconclusive are left out. The source made the active and inactive calls. Calls follow the shape of the full dose curve.
# Test: cAMP Responsive Elements (CRE) small molecule agonists, cell-based qHTS assay (AID 1963590)
# Conditions: CRE-bla HEK293T, beta-lactamase FRET ratio, 3 h; series mostly up to 92.4 µM; activation: at the top concentration
# Excerpt: U.S. Tox21 Program National Center for Advancing Translational Sciences [NCATS] Division of Preclinical Innovation [DPI] U.S. Environmental Protection Agency [EPA] National Institutes of Environmental Health Sciences [NIEHS] National Toxicology Program [NTP] U.S. Food and Drug Administration [FDA] Tox21 Assay Overview: CREB (cyclic-AMP Responsive Element Binding Protein) is a cellular transcription factor. It binds to certain DNA sequences called cAMP Responsive Elements (CRE) and regulates the transcription of the genes. […] This cell line can be used to find agonists/antagonists of the cyclic AMP signaling pathway. The activation of the report gene under culture conditions can be detected by fluorescence intensity. This cell line has been used to screen the Tox21 10K compound library to identify agonists that induce oxidative stress.
# Tox21 Assay Protocol Summary: CRE-bla Hek 293T cells were suspended in assay medium (DMEM containing 10% dialyzed FBS, 0.1 mM NEAA, 1 mM sodium pyruvate and 25 mM HEPES) and dispensed at 2,000 cells/5 uL /well into 1536-well black wall/clear bottom plates using a Multidrop Combi (ThermoFisher Scientific, Waltham, MA) dispenser. After the assay plates were incubated at 37 C/5% CO2 for 18 hrs, 23 nL of compounds dissolved in DMSO, positive controls or DMSO only was transferred to the assay plate by a pintool workstation (Kalypsys, San Diego, CA). After the plates were incubated at 37 C/5% CO2 for 3 hrs, 1 uL of LiveBLAzer B/G FRET substrate (Invitrogen, Carlsbad, CA) was added to each well using Bioraptr Flying Reagent Dispenser (FRD, Aurora Discovery, San Diego, CA). The plates were incubated at room temperature for 2 h.
# % is scaled to controls: 0 for no effect and ±100 for the full control effect; potency is read from the fitted curve at half-maximal effect.
SMILES,activation,Potency
OC[C@H]1O[C@@H](OCCc2ccc(O)cc2)[C@H](O)[C@@H](O)[C@@H]1O,0.302% [at 42.5 µM] (inactive),
NC(=O)c1cc[n+](CC2=C(C(=O)[O-])N3C(=O)[C@@H](NC(=O)Cc4cccs4)[C@H]3SC2)cc1,-0.0122% [at 42.5 µM] (inactive),
COC(=O)c1cc(Cl)cc(Cl)c1,0.158% (inactive),
Cc1cc2cc3c(C)cc(=O)oc3c(C)c2o1,-0.131% [at 42.5 µM] (inactive),
CCNCCO,0.404% (inactive),
CCCCCCCC/C=C\CCCCCCCC(=O)OCC,-0.811% (inactive),
O=C(Nc1ccc(S(=O)(=O)N2CCOCC2)cc1)c1cc(Cl)ccc1NS(=O)(=O)c1ccc(Cl)s1,11.5% [at 42.5 µM] (inactive),
CCCCCCCOC(=O)CCC,0.577% (inactive),
C=CCOCC(O)CCl (stereo not given),-0.3% (inactive),
CO[Si](C)(OC)OC,-1.32% (inactive),
c1ccc2c(c1)CCCC2C1=NCCN1 (stereo not given),1.22% [at 42.5 µM] (inactive),
C[C@@H](c1ncncc1F)C(O)(Cn1cncn1)c1ccc(F)cc1F (stereo not given in full),0.0064% [at 42.5 µM] (inactive),
CCN1C=CN(C)C1C (stereo not given),-0.479% (inactive),
COc1cc(C)cc(O)c1,-1.31% (inactive),
O=[N+]([O-])c1cc(N(CCO)CCO)ccc1NCCO,,inactive
Nc1nnc(-c2ccc([N+](=O)[O-])o2)o1,-1.44% (inactive),
c1ccc(B(c2ccccc2)c2ccccc2)cc1,0.122% (inactive),
CC(CC=O)c1ccccc1 (stereo not given),0.692% (inactive),
CCCCC(CC)COS(=O)(=O)O (stereo not given),0.111% (inactive),
CC(=O)NNC(C)=O,-1.1% (inactive),

SMILES,activation,Potency
Clc1ccc(C(Cn2ccnc2)OCc2ccc(Sc3ccccc3)cc2)c(Cl)c1 (stereo not given),0.58% [at 42.5 µM] (inactive),
O=C(Cl)c1c(Cl)cccc1Cl,0.538% (inactive),
CC(C)(C)C1=CC(=O)C=C(C(C)(C)C)C1=O,0.704% (inactive),
CC/C=C/CCCCCCCCCCOC(C)=O,-0.925% (inactive),
CC(=O)OCC(=O)[C@@]1(O)CC[C@H]2[C@@H]3CCC4=CC(=O)CC[C@]4(C)[C@H]3C(=O)C[C@@]21C,0.269% [at 42.5 µM] (inactive),
CC1(C)[C@H](C(=O)O)N2C(=O)C[C@H]2S1(=O)=O,-6.27% [at 42.5 µM] (inactive),
O=C(CCCCCCC(=O)Nc1ccccc1)NO,11.2% [at 42.5 µM] (inactive),
O=C1OC(=O)c2c(Br)c(Br)c(Br)c(Br)c21,2.72% (inactive),
Cc1ccccc1,0.189% (inactive),
C1C2OC2C2C1C1CC2C2OC12 (stereo not given),0.174% (inactive),
CCCCCCCCC(CO)CCCCCC (stereo not given),-1.72% (inactive),
NC1=NCC2c3ccccc3Cc3ccccc3N12 (stereo not given),1.3% [at 42.5 µM] (inactive),
CC(C)(CO)[N+](=O)[O-],-0.211% (inactive),
CCOC(=O)CC(O)(CC(=O)OCC)C(=O)OCC,-2.82% (inactive),
CC(C)=CCNc1ncnc2c1ncn2[C@@H]1O[C@H](CO)[C@@H](O)[C@H]1O,,11.9 µM (active)
CC(=O)O[Si](C)(OC(C)=O)OC(C)=O,-1.07% (inactive),
CCCCC(CC)CNC(=O)CC(C)OC(=O)CCC(=O)O (stereo not given),-0.31% [at 42.5 µM] (inactive),
NS(=O)(=O)c1ccc(C(=O)O)cc1,-0.455% [at 42.5 µM] (inactive),
CC(=O)OCC1=C(C(=O)O)N2C(=O)[C@@H](NC(=O)CSc3ccncc3)[C@H]2SC1,-0.348% [at 42.5 µM] (inactive),
O=C1NCCN1,-0.136% (inactive),
